Experimental data from PubChem BioAssay AID485364 (National Center for Advancing Translational Sciences (NCATS), 2010).
Hit rate of the full screen: of about 360,000 compounds, about 11,000 (3.1%) were called active. About 4% were inconclusive and are not listed. Calls come from the whole dose curve; as a rule, active = well fitted inhibition curve with a large enough effect; inconclusive = small, poorly fitted or top-dose-only effect; inactive = no such curve, though single readings can be large or run the other way. Many of the other results were omitted from the sample, so actives are more common in it than they were.

The compounds below were run against Schistosoma mansoni thioredoxin glutathione reductase (TGR) (UniProt Q962Y6) (assay: qHTS Assay for the Inhibitors of Schistosoma Mansoni Peroxiredoxins). Conditions: purified TGR, DTNB reduction, TNB absorbance 405 nm; series mostly up to 114 µM; activity change, negative = inhibition: at the top concentration.
Method in brief: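 TGR 20 nM + NADPH 100 uM (dispensed conc.), cpd preinc 15 min RT; start with NADPH (500 uM addition) then DTNB (15 mM addition). Kinetic TNB absorbance, 405 nm filter. Four-parameter Hill fit across titration.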
% is set by controls: 0 for no effect and ±100 for the full control effect; potency is the fitted concentration of half-maximal effect.
Note: nearly all actives have a fitted effect of over 60% in size.

| Compound | Potency | activity change, negative = inhibition |
| --- | --- | --- |
| COCCN(Cc1ccco1)C(=O)Cn1ncc2c([nH]c3ccccc32)c1=O |  | -24.7% (inactive) |
| CSc1nc2ccc(C)cc2c(=O)n1-c1cccnc1 |  | 23.6% (inactive) |
| CCC(c1nnnn1Cc1ccco1)N(CCc1ccccc1)Cc1cc2cccc(C)c2[nH]c1=O (stereo unspecified) | 22.4 µM (active) |  |
| COc1ccc(OC)c(C(C)NC(=S)Nc2ccc(S(=O)(=O)Nc3ncccn3)cc2)c1 (stereo unspecified) |  | -24.2% (inactive) |
| Cc1ccc(-c2c3c(=O)n(C)c(=O)n(C)c3cn2-c2ccccc2O)cc1 |  | -26.9% (inactive) |
| COc1cc(OC)cc(C(=O)Nc2ccc3nc(Nc4cccc(C(F)(F)F)c4)cc(C)c3c2)c1 |  | 6.99% (inactive) |
| Cc1ccc2c(c1)N(C(=O)CCC(=O)NCc1ccccc1F)CC(C)O2 (stereo unspecified) |  | 5.57% (inactive) |
| Cc1ccc(-n2nc(-c3ccco3)cc2C(=O)NCc2cccnc2)cc1 | 3.55 µM (active) |  |
| Cc1ccc(-c2nn(-c3ccccc3)cc2CN(Cc2ccccc2)C(=O)CCC(=O)O)o1 | 7.94 µM (active) |  |
| Cn1c(=O)c2c(nc(SCC(=O)Nc3ccc(F)cc3)n2Cc2ccc(Cl)cc2)n(C)c1=O |  | -12% (inactive) |
| CCOC(=O)c1ccccc1CN1C(=O)c2ccccc2S1(=O)=O |  | -0.286% (inactive) |
| Cc1ccccc1C(CC(=O)c1cccs1)C(C#N)C#N (stereo unspecified) | 3.16 µM (active) |  |
| COc1ccc(Cl)cc1-n1c(CCC(=O)O)ccc1-c1ccc(C)cc1 | 39.8 µM (active) |  |
| O=C(COc1ccc(Cl)cc1)N(Cc1ccco1)Cc1ccco1 |  | -16% (inactive) |
| Cc1cc(C)c2c(=O)[nH]c(SCC(=O)Nc3ccc(Br)cc3)nc2n1 |  | -17.4% (inactive) |
| Cc1ccc2nc(N3CCN(c4cccc(Cl)c4)CC3)c3nnnn3c2c1 |  | 0.987% (inactive) |
| Cc1nnc(SCc2cc(=O)c3cc(F)ccc3[nH]2)n1C |  | 1.82% (inactive) |
| CCOc1cccc(NC(=O)c2ccc(F)c(S(=O)(=O)N(CC)c3cccc(C)c3)c2)c1 |  | 1.56% (inactive) |
| O=C(NCCCN1CCOCC1)c1ccc([N+](=O)[O-])cc1[N+](=O)[O-] |  | 0.872% (inactive) |
| Cc1cc2c(cc3c(SCc4nc(-c5ccccc5)oc4C)nnc(C)n32)o1 |  | 1.33% (inactive) |
| CC1CCCN(c2csc3ccc(F)cc3c2=O)C1 (stereo unspecified) |  | -10.8% (inactive) |
| CC(=O)Nc1ccc(S(=O)(=O)N2CCSCC2)cc1 |  | 5.01% (inactive) |
| CN(C)[C@@H]1C(=O)C(C(N)=O)=C(O)[C@@]2(O)C(=O)C3=C(O)c4c(O)ccc(Cl)c4[C@@H](O)[C@H]3C[C@@H]12 | 39.8 µM (active) |  |

| Compound | Potency | activity change, negative = inhibition |
| --- | --- | --- |
| Cc1ccc(-c2nnc(SCc3ccccc3C)o2)cc1 |  | -5.42% (inactive) |
| O=C(c1ccco1)N(Cc1nc2ccccc2c(=O)[nH]1)C1CCCC1 |  | -35.5% (inactive) |
| Cc1oc(-c2ccccc2)nc1Cn1c(SCc2cccc(C(F)(F)F)c2)nc2cccnc21 |  | 9.82% (inactive) |
| Cc1cc(NS(=O)(=O)c2ccc(NC(=O)c3cccnc3)cc2)nc(C)n1 |  | -0.523% (inactive) |
| NC(=O)CSc1oc(-c2cccs2)nc1S(=O)(=O)c1ccccc1 |  | -20.4% (inactive) |
| CC(C)Cn1c(=O)c2ccccc2n2c(-c3cccc(Cl)c3)nnc12 |  | 2.27% (inactive) |
| C=Cn1c(C(=O)O)ccc1-c1ccc(OC)cc1 |  | -6.86% (inactive) |
| CCOc1cc(NC(=O)CCl)c(OCC)cc1NC(C)=O | 44.7 µM (active) |  |
| COc1ccc(CN(C)C(=O)Cc2c[nH]c3ccccc23)c(OC)c1OC |  | -1.7% (inactive) |
| O=C(NCCS(=O)(=O)N1CCN(c2ccc(F)cc2)CC1)c1ccccc1Br |  | -2.24% (inactive) |
| Cc1coc2c(O)cc3c(c12)OC1(N2CCCCC2)C(=O)NCCCC31 (stereo unspecified) | 17.8 µM (active) |  |
| Cc1c(Cl)cccc1NC(=O)Cn1cc(C(=O)c2cccs2)c2ccccc21 |  | 1.68% (inactive) |
| CCC(C)n1c(-c2cc(OC)c(OC)c(OC)c2)nc2nc3ccccc3nc21 (stereo unspecified) |  | 7.25% (inactive) |
| COc1cc2nc(SCc3ccc(F)cc3)n3nc(CCn4c(C)nc5ccccc54)nc3c2cc1OC |  | 4.89% (inactive) |
| O=C(NNC(=O)C1CCC1)c1ccccc1 |  | 49.6% (inactive) |
| CN(C)C(CNC(=O)c1ccc(S(=O)(=O)NCc2ccco2)cc1)c1ccccc1 (stereo unspecified) |  | -27% (inactive) |
| O=c1cc(CO)oc(C(Nc2cccc([N+](=O)[O-])c2)c2ccccn2)c1O (stereo unspecified) | 50.1 µM (active) |  |
| CC(C)c1ccc(NC(=O)c2ccc3c(O)c(S(=O)(=O)c4ccccc4)c(=O)[nH]c3c2)cc1 |  | 8.62% (inactive) |
| COc1cc2c(cc1OC)CC1(CCCCC1)N=C2 |  | 2.45% (inactive) |
| CCOC(=O)c1cc(-c2ccccc2)n(CCC(=O)Nc2ccccc2CC)c1C |  | 9.85% (inactive) |
| Cc1ccc2c(=O)cc(C(=O)Nc3sc4c(c3C(=O)NCc3cccnc3)CCCC4)oc2c1 |  | 5.7% (inactive) |
| Cc1ccccc1C(=O)Nc1nnc(S(=O)(=O)N(C)c2ccc(Cl)cc2)s1 |  | -8.91% (inactive) |
| CCOC(=O)c1c(C)oc2ccc(N(C(=O)c3ccncc3)S(=O)(=O)c3ccc(CC)cc3)cc12 |  | -2.52% (inactive) |

| Compound | Potency | activity change, negative = inhibition |
| --- | --- | --- |
| COc1ccc(CCNC(=O)C(=O)NCc2ccccc2C)cc1OC |  | -2.9% (inactive) |
| O=C(NC1CCCCCC1)c1cccnc1Sc1ccc(Cl)cc1 |  | -3.38% (inactive) |
| CC1C(=O)Nc2ccc(S(=O)(=O)N3CCN(c4ccccc4F)CC3)cc2NC1=O (stereo unspecified) |  | 0.0144% (inactive) |
| COc1ccc(S(=O)(=O)N2CCC(C(=O)N3CCCC3)CC2)cc1C |  | -3.4% (inactive) |
| CCc1cccc(C)c1NC(=O)CSc1nnc(-c2ccco2)n1N |  | 1.38% (inactive) |
| CCOc1ccc(CCNC(=O)c2csc3c2CCCCC3)cc1 |  | 3.2% (inactive) |
| Cc1ccc(-n2c(=O)c3cccnc3n2CC(=O)Nc2ccccc2C(F)(F)F)cc1C |  | -13% (inactive) |
| COc1ccc(CCNC(=O)C(=O)NCC2CCCN2S(=O)(=O)c2cccs2)cc1OC (stereo unspecified) |  | -10.8% (inactive) |
| O=C(c1ccc(Cl)cc1)n1nc(-c2cccnc2)nc1NCc1ccc(F)cc1 |  | 1.24% (inactive) |
| Cc1nn(CC(=O)NCc2ccccn2)c(C)c1[N+](=O)[O-] |  | 3.91% (inactive) |
| C(=N\Nc1ccc2ccccc2n1)/c1ccc2c(c1)OCO2 |  | 0.889% (inactive) |
| COC(=O)C1=C(c2ccccc2)c2ccccc2S(=O)(=O)N1CC(=O)Nc1ccccc1C(F)(F)F |  | -1.13% (inactive) |
| O=C(NCCc1ccccc1)c1ccc2c(c1)N(Cc1ccc(F)cc1)C(=O)c1ccccc1S2(=O)=O |  | -1.62% (inactive) |
| COc1ccc(N(C)C(=O)C2CCN(S(=O)(=O)c3cc(Br)cc4c3N(C(C)=O)CC4)CC2)cc1 |  | 4.51% (inactive) |
| COc1cc2c(=O)c(S(=O)(=O)c3ccc(C(C)C)cc3)cn(Cc3ccccc3C)c2cc1OC |  | -0.789% (inactive) |
| COc1ccc(-c2nc3ccc(C(=O)NCc4ccc(C)cc4)cc3nc2-c2ccc(OC)cc2)cc1 |  | 7.37% (inactive) |
| Cc1cc(=O)[nH]c(N/N=C/c2ccc3c(c2)OCCO3)n1 | 39.8 µM (active) |  |
| COc1ccc(NC(=O)COCc2cc(-c3ccco3)on2)cc1 |  | 0.166% (inactive) |
| CCCCNC(=O)c1cc(-c2ccc(Cl)c(Cl)c2)on1 |  | -1.93% (inactive) |
| CCCCCCn1nnc2sc(-c3ccccc3)cc2c1=O |  | 0.709% (inactive) |
| O=C(NCc1cccs1)c1ccc(CS(=O)Cc2ccccc2Cl)o1 (stereo unspecified) |  | 2.3% (inactive) |
| O=C(NCC#CCSc1nnc(-c2cccc3ccccc23)o1)c1cccs1 | 22.4 µM (active) |  |
| COc1ccccc1CN1CCNC(=O)C1CC(=O)N(C)CC1CCOCC1 (stereo unspecified) | 50.1 µM (active) |  |

| Compound | Potency | activity change, negative = inhibition |
| --- | --- | --- |
| Cc1ccc(NC(=O)c2oc3ccc(S(=O)(=O)N4CCCCC4)cc3c2C)cc1Cl |  | 7.17% (inactive) |
| COc1ccc(NC(=O)CCNS(=O)(=O)c2ccc3c(c2)CCCC(=O)N3)cc1Cl |  | 0.434% (inactive) |
| CC(C)(CCl)C(=O)Nc1ccc(Sc2ccc(F)cc2)cc1 |  | 0% (inactive) |
| Cc1ccccc1C(=O)Nc1cc(C)c(O)c(-c2nc3ccccc3o2)c1 |  | -2.01% (inactive) |
| CCOc1ccc(C(=O)CCN2CCOCC2)cc1 | 2.82 µM (active) |  |
| COc1ccc(NC(=O)CCC(=O)Nc2cc(OC)c(NC(=O)c3ccco3)cc2OC)c(OC)c1 |  | 1.32% (inactive) |
| COc1cccc(Cn2c(CNS(=O)(=O)c3ccc(Cl)s3)nc3cccnc32)c1 |  | -0.347% (inactive) |
| O=C(NN1C(=O)C2C3C=CC(O3)C2C1=O)c1ccncc1 (stereo unspecified) | 20 µM (active) |  |
| COc1ccc(S(=O)(=O)NCC(c2ccc(N(C)C)cc2)N2CCCC2)cc1 (stereo unspecified) |  | -1.69% (inactive) |
| CCCc1cc(=S)n2c([nH]c3ccccc32)c1C#N | 0.631 µM (active) |  |
| COc1ccc(/C=C2/SC(=O)N(CCCCCC(=O)Nc3ccccc3C(=O)O)C2=S)cc1 |  | -1.67% (inactive) |
| CCC(c1nnnn1C1CCCC1)N(Cc1cccs1)Cc1cc2cccc(C)c2[nH]c1=O (stereo unspecified) |  | 3.03% (inactive) |
| Cc1ccc(CNS(=O)(=O)c2ccc(C(=O)N(C)C)s2)cc1 |  | 8.48% (inactive) |
| Cc1ccc(-c2cc(N)n(Cc3cccc(Cl)c3)n2)cc1 |  | 8.78% (inactive) |
| Cc1ccc(S(=O)(=O)N2CCC(C(=O)N[C@@H](C)C(=O)NCc3ccco3)CC2)cc1 |  | -19.9% (inactive) |
| COc1cccc(N2C(=O)CC(N3CCc4ccccc4C3)C2=O)c1 (stereo unspecified) | 39.8 µM (active) |  |
| O=C(NCc1ccccc1)C(=O)NCC(c1ccco1)S(=O)(=O)c1ccc(Cl)cc1 (stereo unspecified) | 50.1 µM (active) |  |
| CCNC(=O)c1cc2n(n1)CCCN(Cc1ccc(C)cc1)C2=O |  | 0.153% (inactive) |
| CC(C)N(C(=O)CN1CCN(S(=O)(=O)c2ccc(Br)s2)CC1)C(C)C |  | 3.3% (inactive) |
| COc1ccccc1CNC(=O)C(Cc1ccccc1)NS(=O)(=O)c1ccc2c(c1)oc(=O)n2C (stereo unspecified) |  | 0.69% (inactive) |
| Cc1ccc(C)c(CN2C(=O)c3ccccc3S(=O)c3ccc(C(=O)N4CCOCC4)cc32)c1 (stereo unspecified) |  | -17.2% (inactive) |
| Cc1ccc2nc(N3C(=O)C(O)=C(C(=O)c4ccco4)C3c3cccc(O)c3)sc2c1 (stereo unspecified) |  | -23.4% (inactive) |
